Compound activity as filed in PubChem.
D1 antag: blocks dopamine activation of the human D1 receptor; P21728; HEK293 TREx D1 cells, calcium flux, dopamine EC80; stronger effect = lower value; activity change, negative = inhibition, % at 10 µM; 360,000 compounds, 3.2% hits; AID 504652; in the data active means activity change below about -30%
Target sequence (P21728 whole entry, looked up): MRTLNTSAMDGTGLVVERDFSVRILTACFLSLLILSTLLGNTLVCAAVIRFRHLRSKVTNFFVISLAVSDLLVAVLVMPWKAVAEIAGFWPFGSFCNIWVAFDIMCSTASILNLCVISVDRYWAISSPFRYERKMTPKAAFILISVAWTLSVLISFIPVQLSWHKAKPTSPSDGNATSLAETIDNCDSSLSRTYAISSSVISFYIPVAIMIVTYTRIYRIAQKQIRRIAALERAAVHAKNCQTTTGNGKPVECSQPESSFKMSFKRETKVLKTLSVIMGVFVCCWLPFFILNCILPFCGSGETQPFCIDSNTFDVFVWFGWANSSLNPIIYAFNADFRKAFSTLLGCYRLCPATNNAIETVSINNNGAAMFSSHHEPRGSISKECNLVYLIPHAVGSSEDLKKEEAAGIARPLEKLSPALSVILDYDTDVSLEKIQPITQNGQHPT
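Tetracycline-induced HEK293 T-REx cells with force-coupled D1 receptor were loaded with a no-wash calcium dye. Compound was added after a 10 s baseline and read kinetically for 180 s; EC80 dopamine was then added and calcium flux followed another 180 s.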
D1 potentiator: enhances dopamine response at the human D1 receptor | HEK293 TREx D1 cells, calcium flux, dopamine EC20 potentiation | 360,000 compounds, 0.036% hits | AID 504651 | P21728 | potentiation, % at 10 µM; in the data active means potentiation above about 30%
TRHR enhancer: allosteric enhancers of human TRH receptor. enhancement, % at 2 µM. AID 493056. P34981. 360,000 compounds, 0.66% hits. TRHR cells, fluo-8 calcium fluorescence, EC20 TRH enhancement; in the data active means enhancement above about 30%
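TRHR-expressing cells loaded with fluo-8 calcium dye were read kinetically (ex 480/em 530) during compound addition, then stimulated with an EC20 of TRH (10 nM final). Enhancement of the Gq-mediated intracellular calcium response was scored.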
TRHR agonist: TRH receptor (human) agonism. P34981. TRHR cells, calcium flux fluo-8, FDSS agonist mode. activation, % at 2 µM. 360,000 compounds, 0.18% hits. AID 493084
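Steps: seed TRHR cells overnight; add fluo-8 no-wash Ca dye, RT 30 min–1.5 h; record 10 s baseline; pin-transfer compounds; monitor fluorescence 1 cycle/s for the agonist window. Calcium increases flag candidate agonists.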
D1 agonist: activates the human D1 dopamine receptor. activation, % at 2 µM. 360,000 compounds, 1% hits. HEK293 T-REx D1 cells, calcium flux, agonist mode
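Agonism was scored from calcium flux recorded over 180 s (1 read/s) after pintool compound addition, following a 10-cycle baseline. Cells were inducible force-coupled HEK293 TREx D1, plated overnight at 30 C and loaded with no-wash calcium dye.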
Numbers stand for hits; n = inactive; x = not tested or not shown. Only some compounds are listed: those with a hit (about 4.6% of all), similar ones and a draw of the others. Unless noted, no stated cut-off is given here; in the data, active means activation above about 30%; inactive means the rest.

SMILES	D1 antag	D1 potentiator	TRHR enhancer	TRHR agonist	D1 agonist
CCOC(=O)c1nnc2c(-c3ccc(Cl)cc3)c(C)nn2c1C	n	n	n	n	n
COc1ccc(C(=O)NC(C(=O)NCc2ccccc2OC)C(C)C)cc1 (stereo not drawn)	n	n	n	n	n
CCCCCCSc1ccc(-c2nc3ccc(C)cn3c2NCc2ccccc2)cc1OC	n	n	n	n	n
CC1(c2cccc(Br)c2)NC(=O)N(CC(=O)N2CCN(C(=O)c3ccco3)CC2)C1=O (stereo not drawn)	n	n	n	n	n
COc1ccc(/C=N/NC(=O)c2nnn(-c3nonc3N)c2-c2cccs2)cc1OC	n	n	n	n	n
O=C(CC1(O)C(=O)N(CCc2ccccc2)c2ccc(Br)cc21)c1ccc(F)cc1 (stereo not drawn)	n	n	n	n	n
O=P(c1ccccc1)(c1ccccc1)c1nc(-c2ccccc2)oc1N1CCOCC1	n	n	n	n	n
CCC1C(=O)N=C(SCC(=O)Nc2ccc(C)cc2)N(c2ccccc2)C1=O (stereo not drawn)	n	x	n	n	n
Cc1ccc(C2=NS(=O)(=O)N(C)C(C(=O)NCc3cccs3)=C2)cc1	n	n	n	n	n
CCCN1CNC(=S)N(Cc2ccccc2)C1	n	n	n	n	n
O=C(O)CCN1C(=O)C2C3c4ccccc4C(c4ccccc43)C2C1=O (stereo not drawn)	n	n	n	n	n
CCc1ccc(S(=O)(=O)Nc2ccc3oc(C)c(C(=O)OCCOC)c3c2)cc1	-42.7	n	n	n	n
N#Cc1ccc(S(=O)(=O)N2CCN(Cc3cccs3)CC2)cc1	-63.6	n	n	n	n
CNCCCC1Sc2ccccc2Oc2ccccc21 (stereo not drawn)	-42	n	n	n	n
Cc1cc(N)c(NC2=CC(=O)CC(C)(C)C2)cc1C	n	n	n	n	31
CCOC(=O)C1=C(C)Nc2ccccc2N=C1NC(=O)Cc1ccc(OC)cc1	-81.0	n	n	n	n
CC(C)N(Cc1nc(-c2ccccc2)no1)C(=O)CN1C(=O)c2ccccc2C1=O	n	n	n	n	n
COCCNC(=O)c1ccc2snnc2c1	n	n	n	n	n
Cc1ccccc1Nc1nc(NCc2ccco2)c2ccccc2n1	-36.1	n	n	n	n
O=C(Nc1ccc(F)cc1F)N1CCCN(c2ccc(C(F)(F)F)cn2)CC1	n	n	n	n	n
O=[N+]([O-])c1ccc(CN2CCN(c3ccc([N+](=O)[O-])cc3)CC2)cc1	n	n	n	n	n
CNC(=O)c1ccc(NC(=O)COc2ccc(-c3nn(C)c(=O)c4ccccc34)cc2)cc1	n	n	n	n	n
COCCCNC(=O)c1ccc(Cn2c(=O)c3cccn3c3cccnc32)cc1	n	n	n	n	n
COc1ccccc1NC(=S)NCc1ccccc1Cl	n	n	37	n	n
COc1cc(/C(C)=N/NC(=O)c2nnn(-c3nonc3N)c2-c2cccs2)ccc1O	n	n	n	n	n
SMILES	D1 antag	D1 potentiator	TRHR enhancer	TRHR agonist	D1 agonist
COc1ccc(Nc2cc(C)c3cc(NC(=O)COc4cccc(C)c4)ccc3n2)cc1	n	n	n	n	n
CCN(CC)C(=O)Cn1ncc2c([nH]c3ccc(C)cc32)c1=O	n	n	n	n	n
CCc1cccc(NC(=O)CN(C)S(=O)(=O)c2ccc3c(c2)CCCN3C(C)=O)c1	n	n	n	n	n
CCN(c1ccccc1)S(=O)(=O)c1ccc(C(=O)Oc2ccc(C(C)=O)cc2)cc1	-38.1	n	n	n	n
COc1ccc(-c2noc(CCC(=O)NCCCN3CCC(Cc4ccccc4)CC3)n2)cc1	-54	n	n	n	56
CCOC(=O)c1c(-c2ccc3ccccc3c2)csc1NC(=O)CCCC(=O)O	-56	n	n	n	n
COC(=O)c1sc2cccc(F)c2c1S(=O)(=O)N1CCN(c2ccc(F)cc2)CC1	n	n	n	n	n
Cc1oc2cc(O)ccc2c(=O)c1Oc1ccc2ccccc2c1	-37	n	n	n	n
Cc1ccc(NC(=O)Cn2c(=O)n(Cc3ccccc3)c(=O)c3sc4ccccc4c32)cc1	n	n	n	n	n
CCOC(=O)c1sc2nc(CSc3ccccc3)nc(N3CCCN(C)CC3)c2c1C	n	n	n	n	30.5
CCc1ccc(NC(=O)Cn2c(=O)n(CCc3ccccc3)c(=O)c3sc4ccccc4c32)cc1	n	n	n	n	n
CCOCc1c(C(=O)Nc2cc(OCC)c(N3CCOCC3)cc2OCC)oc2ccccc12	n	n	n	n	n
CC1CN(C(=S)Nc2ccc(F)cc2F)CC(C)O1 (stereo not drawn)	n	n	n	n	n
Cc1nc2ccc(NC(=O)c3cncc(Br)c3)cc2s1	-36	n	n	n	n
CN(Cc1ccccc1)C(=O)c1ccc(CSc2nc3cccnc3n2Cc2ccccc2)cc1	n	n	n	n	n
Cc1ccc(N(C(C)C(=O)N2CCN(Cc3ccccc3)CC2)S(C)(=O)=O)cc1 (stereo not drawn)	n	n	36.7	n	n
COc1ccc(-c2nsc(NC(=O)COc3ccc(C)c(C)c3)n2)cc1	n	n	n	n	n
CCOc1cc(OCC)cc(C(=O)Nc2cccc(-c3nc4ccccc4[nH]3)c2)c1	-38	n	n	n	n
CCNC(=S)NNC(=O)c1cc(CC(C)C)nc2ccccc12	-46.0	n	n	n	n
Cc1ccc(S(=O)(=O)N2CCN(C)CC2)cc1[N+](=O)[O-]	n	n	n	n	n
COC(=O)c1cc(S(=O)(=O)N2CCCC(C)C2)cn1C (stereo not drawn)	n	n	n	n	n
C=CCN1C(=O)/C(=C/c2ccc(N(C)C)cc2)S/C1=N\c1nnc(CC)s1	n	n	n	53	167
CC1SC(C)C(=O)N(CC(=O)NCc2ccc(F)cc2)C1=O (stereo not drawn)	n	n	39.4	n	n
Cc1ccc2c(=O)cc(C(=O)N(Cc3ccc(N(C)C)cc3)C3CCS(=O)(=O)C3)oc2c1 (stereo not drawn)	n	n	n	n	n
O=C(Oc1cc(=O)oc2c1c(=O)n1c3c(cccc23)CC1)c1ccccc1	-38.2	n	n	n	n
O=C(CCCn1c(SCC(=O)NCC2CCCO2)nc2ccccc2c1=O)NCc1ccccc1 (stereo not drawn)	n	n	n	n	n
COc1cc(CN2CCC(Oc3cc(C(=O)NC4CC4)ccc3OC)CC2)cc(OC)c1	-75	n	n	n	n
COc1ccccc1NC(=O)c1ccc(NC(=O)COC(=O)C2CC2C)cc1 (stereo not drawn)	-43	n	n	n	n
